Experimental data published in PubChem BioAssay (NCATS).
“And” between values parts separate entries of the source, which are not always exact repeats. Equal entries are not always repeated. Results filed as inconclusive are left out. The source made the active and inactive calls. Unless noted, the call rests on the fitted dose curve.

Experiments:
[1] = target: Bile acid receptor (Homo sapiens) (UniProt Q96RI1); assay: qHTS assay for small molecule agonists of farnesoid X receptor signaling (AID 588527); conditions: HEK293T FXR-UAS-bla, beta-lactamase ratio, 16 h; activation: stronger effect = higher value;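 further: series mostly up to about 77 µM; 0% = vehicle basal and 100% = reference agonist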
Bile acid receptor (Homo sapiens), sequence (Q96RI1 whole entry, looked up): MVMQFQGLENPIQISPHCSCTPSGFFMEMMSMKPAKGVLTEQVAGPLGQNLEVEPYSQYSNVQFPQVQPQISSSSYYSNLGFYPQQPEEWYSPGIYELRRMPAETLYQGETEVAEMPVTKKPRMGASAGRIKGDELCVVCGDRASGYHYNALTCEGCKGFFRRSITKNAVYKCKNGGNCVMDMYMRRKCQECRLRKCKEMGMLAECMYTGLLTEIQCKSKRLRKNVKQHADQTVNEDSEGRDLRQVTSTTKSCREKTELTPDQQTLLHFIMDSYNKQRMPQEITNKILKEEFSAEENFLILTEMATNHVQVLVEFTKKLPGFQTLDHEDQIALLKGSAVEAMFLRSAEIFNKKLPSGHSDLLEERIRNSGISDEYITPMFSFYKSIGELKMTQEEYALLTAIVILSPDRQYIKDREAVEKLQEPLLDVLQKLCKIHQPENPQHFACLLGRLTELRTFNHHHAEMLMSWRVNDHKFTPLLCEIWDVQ
In short: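 Agonist-mode beta-lactamase reporter in GeneBLAzer FXR-UAS-bla HEK293T cells, titration up to 92 uM, 16 h exposure at 37 C, CCF4 fluorescence. Response scaled to DMSO (0%) and 100 uM chenodeoxycholic acid (100%), then Hill-fitted for EC50 and efficacy.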

[2] = target: Peroxisome proliferator-activated receptor delta (Homo sapiens) (UniProt Q03181); assay: qHTS assay for small molecule agonists of peroxisome proliferator-activated receptor delta signaling (AID 588534);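 further: 0% = DMSO basal wells and 100% = positive control agonist at 10 µM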
Peroxisome proliferator-activated receptor delta (Homo sapiens), sequence (Q03181 whole entry, looked up): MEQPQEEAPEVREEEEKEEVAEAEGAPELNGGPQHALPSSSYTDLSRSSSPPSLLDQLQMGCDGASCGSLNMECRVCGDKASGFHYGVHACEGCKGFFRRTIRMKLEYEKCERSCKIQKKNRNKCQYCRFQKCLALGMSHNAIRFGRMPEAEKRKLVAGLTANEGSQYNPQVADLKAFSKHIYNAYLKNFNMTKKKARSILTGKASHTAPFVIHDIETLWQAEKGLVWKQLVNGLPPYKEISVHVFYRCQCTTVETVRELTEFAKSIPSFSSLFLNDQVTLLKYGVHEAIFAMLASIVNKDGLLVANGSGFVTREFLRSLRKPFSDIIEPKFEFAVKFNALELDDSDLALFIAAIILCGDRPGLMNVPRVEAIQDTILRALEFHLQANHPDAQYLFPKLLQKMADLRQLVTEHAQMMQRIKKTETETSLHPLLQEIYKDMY
In short: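 Agonist-mode qHTS; reporter cells, 5 hrs 37 C pre-incubation; compound titration, 18 hrs 37 C; CCF4 dye, 2 hrs RT; fluorescence read. EC50/efficacy via Hill fit.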

[3] = qHTS assay for small molecule antagonists of peroxisome proliferator-activated receptor delta signaling (AID 588535; active means well fitted inhibition curve with a large enough effect in the signal ratio, with a control signal flat, not every such curve was filed as active; the % refers to the signal ratio;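 on max response: cells co-treated with a PPAR-delta agonist as stimulator during compound exposure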); conditions: HEK293T PPARd-UAS-bla, beta-lactamase FRET ratio, 18 h; 460 nm channel
In short: (§1)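 Inhibition of PPAR-delta response element-driven beta-lactamase expression is measured in HEK293T cells exposed to a compound titration series for 18 hrs at 37 C. Half-maximal inhibition comes from Hill equation fitting.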

[4] = target: Peroxisome proliferator-activated receptor delta (Homo sapiens) (UniProt Q03181); assay: as above
In short: as §1

[5] = target: Vitamin D3 receptor (Homo sapiens) (UniProt P11473); assay: qHTS assay for small molecule antagonists of vitamin D receptor signaling (AID 588541);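 further: receptor activated by calcitriol during compound treatment; series mostly up to about 77 µM; on the % scale 0 is the no-effect control and ±100 the full control effect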
Vitamin D3 receptor (Homo sapiens), sequence (P11473 whole entry, looked up): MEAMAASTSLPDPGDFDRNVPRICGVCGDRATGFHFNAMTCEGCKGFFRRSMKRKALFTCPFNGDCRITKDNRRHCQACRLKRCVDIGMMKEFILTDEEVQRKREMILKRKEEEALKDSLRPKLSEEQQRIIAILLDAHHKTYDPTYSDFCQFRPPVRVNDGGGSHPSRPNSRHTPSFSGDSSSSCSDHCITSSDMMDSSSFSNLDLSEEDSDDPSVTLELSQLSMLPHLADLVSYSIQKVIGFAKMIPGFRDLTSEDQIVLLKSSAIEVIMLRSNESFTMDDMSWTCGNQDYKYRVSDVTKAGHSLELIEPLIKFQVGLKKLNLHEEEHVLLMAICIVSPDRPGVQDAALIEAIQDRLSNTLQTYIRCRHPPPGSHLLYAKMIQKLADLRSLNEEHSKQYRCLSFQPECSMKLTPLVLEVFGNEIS
In short: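 VDR-UAS-bla HEK293T cells (2000/well, 2% charcoal-stripped FBS) were treated with titrated compounds plus 1-alpha,25-dihydroxyvitamin D3 (50 nM or 3 nM final) for 16 h at 37 C. CCF4 beta-lactamase fluorescence was read; Hill fits gave IC50.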

[6] = target: Vitamin D3 receptor (Homo sapiens) (UniProt P11473); assay: qHTS assay for small molecule agonists of vitamin D receptor signaling (AID 588543);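 further: 0% = DMSO basal and 100% = reference agonist control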
In short: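 VDR-UAS-bla HEK293T cells, 2000/well, 2% charcoal-stripped FBS; compound titration 16 h at 37 C; CCF4 beta-lactamase ratio read. Normalized to 50 nM 1-alpha,25-dihydroxyvitamin D3 (100%) and DMSO; Hill fit gives EC50, efficacy.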

[7] = qHTS assay for small molecule antagonists of retinoid X receptor alpha signaling (AID 588546; active means well fitted inhibition curve with a large enough effect in the signal ratio, with a control signal flat, not every such curve was filed as active; the % refers to the signal ratio;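 further: cells stimulated with 9-cis-retinoic acid as agonist; on the % scale 0 is the no-effect control and ±100 the full control effect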); conditions: HEK293T RXRa-UAS-bla, beta-lactamase ratio, antagonist mode; measured here: W530 green channel, cytotoxicity proxy
In short: (§2)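 Beta-lactamase reporter inhibition, read as CCF4 fluorescence ratio (ex 405, em 460/530 nm) after 2 h at RT. HEK293T UAS-bla cells, 2500/well, were stimulated with 9-cis-RA at 500 or 100 nM final alongside test compound for 18 h at 37 C.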

[8] = target: Retinoic acid receptor RXR-alpha (Homo sapiens) (UniProt P19793); assay: as above; conditions: HEK293T RXRa-UAS-bla, beta-lactamase ratio, antagonist mode
Retinoic acid receptor RXR-alpha (Homo sapiens), sequence (P19793 whole entry, looked up): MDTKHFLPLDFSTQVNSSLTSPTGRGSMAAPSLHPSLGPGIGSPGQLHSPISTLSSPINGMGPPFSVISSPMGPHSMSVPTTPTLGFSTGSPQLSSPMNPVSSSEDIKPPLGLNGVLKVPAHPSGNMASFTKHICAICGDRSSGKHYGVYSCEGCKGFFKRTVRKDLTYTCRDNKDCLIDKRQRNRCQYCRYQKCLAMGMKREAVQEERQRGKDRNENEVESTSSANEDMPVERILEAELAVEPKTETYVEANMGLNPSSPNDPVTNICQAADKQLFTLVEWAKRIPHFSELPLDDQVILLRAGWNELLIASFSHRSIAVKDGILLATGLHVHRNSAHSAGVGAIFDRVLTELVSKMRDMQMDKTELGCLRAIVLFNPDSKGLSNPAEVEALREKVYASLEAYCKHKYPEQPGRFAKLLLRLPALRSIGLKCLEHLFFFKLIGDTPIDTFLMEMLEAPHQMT
In short: as §2

[9] = qHTS assay for small molecule activators of the p53 signaling pathway (AID 651743; active means well fitted activation curve with a large enough effect in the signal ratio, not every such curve was filed as active; the % refers to the signal ratio; further: series mostly up to about 92 µM; % of control where 0% means no effect); conditions: HCT-116 p53RE-bla, beta-lactamase FRET ratio, 16 h; activation: stronger effect = higher value
In short: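 Agonist-mode quantitative HTS in HCT-116 cells carrying a p53-response-element beta-lactamase reporter; 16 h compound treatment at 37 C, then FRET substrate loading for 2 h at room temperature and fluorescence read.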

[10] = qHTS assay for small molecule activators of the nuclear factor-kappa B (NF-kB) signaling pathway (AID 651749; active means well fitted activation curve with a large enough effect in the signal ratio; the % refers to the signal ratio; further: series mostly up to about 77 µM; % of control where 0% means no effect); conditions: NF-kB-bla ME-180 cells, beta-lactamase FRET ratio, 16 h; activation: stronger effect = higher value
In short: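 Human ME-180 cervical cells with an NF-kB-bla construct; compounds added via 23 nL pin transfer, DMSO as vehicle; incubation 16 hr. Reporter activity measured by FRET disruption.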

[11] = qHTS assay for environmental chemicals that activate the Aryl hydrocarbon Receptor (AhR) signaling pathway (AID 651777; active means well fitted curve in the direction sought with a large enough effect; an effect the other way counts as inactive or inconclusive; further: % of control where 0% means no effect; nearly all actives have a fitted effect of over 15% in size); conditions: 1A2-DRE human hepatoma cells, luciferase, 24 h; activation: stronger effect = higher value
In short: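 Reporter gene assay: hepatoma cells with DRE/CYP1A2-luciferase, 24 hr compound incubation at 37 C, 5% CO2, luminescence after One-Glo (30 min, RT).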

[12] = target: Peroxisome proliferator-activated receptor alpha (Homo sapiens) (UniProt Q07869); assay: qHTS assay for small molecule agonists of the peroxisome proliferator-activated receptor alpha (PPARalpha) signaling pathway (AID 651778; active means well fitted curve in the direction sought with a large enough effect; an effect the other way counts as inactive or inconclusive; further: % of control where 0% means no effect); conditions: PathHunter PPARalpha complementation, chemiluminescence, 6 h; max response: stronger effect = higher value
Peroxisome proliferator-activated receptor alpha (Homo sapiens), sequence (Q07869 whole entry, looked up): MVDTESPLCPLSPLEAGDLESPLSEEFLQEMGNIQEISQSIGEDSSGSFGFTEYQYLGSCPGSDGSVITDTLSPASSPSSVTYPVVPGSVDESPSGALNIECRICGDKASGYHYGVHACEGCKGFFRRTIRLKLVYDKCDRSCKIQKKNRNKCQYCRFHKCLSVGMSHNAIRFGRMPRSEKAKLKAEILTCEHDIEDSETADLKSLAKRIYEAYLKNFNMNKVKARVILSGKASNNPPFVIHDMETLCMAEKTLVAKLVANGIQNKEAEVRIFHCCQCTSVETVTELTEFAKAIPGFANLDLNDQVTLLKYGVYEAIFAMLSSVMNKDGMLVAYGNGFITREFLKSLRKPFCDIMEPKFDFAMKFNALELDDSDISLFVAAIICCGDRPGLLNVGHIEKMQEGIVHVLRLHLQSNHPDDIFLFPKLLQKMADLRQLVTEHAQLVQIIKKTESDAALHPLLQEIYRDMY
In short: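 Cells plated at 2,000/well and held overnight at 37 C, 5% CO2, then compound added by pin tool for 6 hr; after PathHunter detection reagent and 60 min at room temperature, chemiluminescence from enzyme complementation was read.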

[13] = qHTS assay for small molecule agonists of the antioxidant response element (ARE) signaling pathway measured by Nrf2-dependant transcriptional activity - cell viability counter screen (AID 720653; active means well fitted curve in the direction sought with a large enough effect in the repeat runs; an effect the other way counts as inactive or inconclusive; further: on the % scale 0 is the no-effect control and ±100 the full control effect); conditions: ARE-bla HepG2 viability, CellTiter-Glo ATP luminescence, 16 h; max response: stronger effect = lower value
In short: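 ARE-bla HepG2 cells (2,000/well) rested 5 hrs at 37C/5% CO2, then exposed to compounds in DMSO for 16 hrs. Viability was read in the same wells as intracellular ATP by luminescence, 30 min at room temperature after reagent addition.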

[14] = qHTS assay for cell viability of HEK293 cells (AID 743288; active means well fitted curve in the direction sought with a large enough effect; an effect the other way counts as inactive or inconclusive; further: nearly all actives have a fitted effect of over 50% in size; further: potency means the concentration at half of the fitted maximal effect; on max response: on the % scale 0 is the no-effect control and ±100 the full control effect); conditions: ATP luminescence (CellTiter-Glo), 18 h; max response: stronger effect = lower value
In short: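 Steps: plate 2,000 parental HEK293 cells per well; incubate ≥5 h, 37 C; add compounds in DMSO; incubate 18 h, 37 C; add CellTiter-Glo; wait 30 min at room temperature; read luminescence.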

[15] = qHTS assay for cell viability of the p53RE-bla HCT-116 cell line (AID 743292; active means well fitted curve in the direction sought with a large enough effect; an effect the other way counts as inactive or inconclusive; further: on the % scale 0 is the no-effect control and ±100 the full control effect; nearly all actives have a fitted effect of over 55% in size)
In short: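 ATP-based luminescence, 16 h compound exposure at 37 C, p53RE-bla HCT-116 cells at 4,000/well.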

[16] = target: Nuclear receptor subfamily 1 group I member 2 (Rattus norvegicus) (UniProt Q9R1A7); assay: qHTS assay for small molecule activators of the rat pregnane X receptor (rPXR) signaling pathway (AID 651751; call rule not given here; further: 0% is about no effect); conditions: rPXR reporter cells, luciferase (One-Glo), 24 h
Nuclear receptor subfamily 1 group I member 2 (Rattus norvegicus), sequence (Q9R1A7 whole entry, looked up): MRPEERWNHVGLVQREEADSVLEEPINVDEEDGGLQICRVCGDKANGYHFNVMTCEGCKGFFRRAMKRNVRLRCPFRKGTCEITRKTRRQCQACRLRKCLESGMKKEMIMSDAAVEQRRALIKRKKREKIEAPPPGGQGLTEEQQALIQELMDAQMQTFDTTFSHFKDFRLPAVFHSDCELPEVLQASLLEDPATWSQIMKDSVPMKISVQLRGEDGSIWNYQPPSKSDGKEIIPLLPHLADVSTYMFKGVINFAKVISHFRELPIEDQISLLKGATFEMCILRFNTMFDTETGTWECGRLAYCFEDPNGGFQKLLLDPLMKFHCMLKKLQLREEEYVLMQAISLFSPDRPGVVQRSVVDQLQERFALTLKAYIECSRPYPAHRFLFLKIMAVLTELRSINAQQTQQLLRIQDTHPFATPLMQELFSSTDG

[17] = target: Thyroid hormone receptor beta (Homo sapiens) (UniProt P10828); assay: qHTS assay for small molecule agonists of thyroid hormone receptor beta signaling (AID 588545)
Thyroid hormone receptor beta (Homo sapiens), sequence (P10828 whole entry, looked up): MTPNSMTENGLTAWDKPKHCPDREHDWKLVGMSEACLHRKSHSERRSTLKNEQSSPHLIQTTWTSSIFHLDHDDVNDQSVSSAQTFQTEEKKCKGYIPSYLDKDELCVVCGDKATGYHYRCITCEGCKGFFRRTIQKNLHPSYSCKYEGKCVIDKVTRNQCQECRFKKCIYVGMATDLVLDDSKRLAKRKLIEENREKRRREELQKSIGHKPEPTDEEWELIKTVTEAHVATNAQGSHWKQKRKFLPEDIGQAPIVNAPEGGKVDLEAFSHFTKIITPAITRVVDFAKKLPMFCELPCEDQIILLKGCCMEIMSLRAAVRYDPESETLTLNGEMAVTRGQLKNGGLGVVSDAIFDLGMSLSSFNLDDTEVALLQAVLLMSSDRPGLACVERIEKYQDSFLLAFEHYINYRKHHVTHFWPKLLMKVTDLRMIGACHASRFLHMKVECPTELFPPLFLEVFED
In short: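 Agonist activity was read as beta-lactamase CCF4 fluorescence (405 ex, 460/530 em), scaled between DMSO (0%) and 10 nM T3 (100%), then Hill-fitted for EC50 and efficacy. HEK 293 TR-UAS-bla cells in 2% charcoal/dextran FBS medium were exposed 18 h at 37 C.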

[18] = qHTS assay for small molecule agonists of the antioxidant response element (ARE) signaling pathway measured by Nrf2-dependant transcriptional activity (AID 720636; active means well fitted curve in the direction sought with a large enough effect in the repeat runs; an effect the other way counts as inactive or inconclusive;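 further: HepG2 cells with an ARE-driven luciferase reporter; % of control where 0% means no effect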)
In short: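 Nrf2-dependent transcription is measured in ARE-luc HepG2 cells: compound is applied for 16 hr at 37 C after a 6 hr attachment period, and luciferase activity is quantified by luminescence using ONE-Glo.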

[19] = qHTS assay for small molecule agonists of retinoid X receptor alpha signaling (AID 588544); conditions: HEK293T RXRa-UAS-bla, beta-lactamase reporter, 18 h; 530 nm emission; further: potency means the concentration at half of the fitted maximal effect;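 on activation: 0% = DMSO basal wells and 100% = reference agonist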
[20] = target: Retinoic acid receptor RXR-alpha (Homo sapiens) (UniProt P19793); assay: as above

COC[C@H](C)N(C(=O)CCl)c1c(C)csc1C
-36.8%: max response [3]
inactive: activation [1] -0.72% | outcome [2] | Potency [4] | Potency [5] | outcome [6] | max response [8] -19.4% | activation [9] -5.41% | activation [10] -0.69% | activation [11] -2.7% | max response [12] -0.842% | max response [13] 0.25% | max response [14] -14.5% | Potency [15] | max response [16] 0.618%
-0.446%: max response [7]

CC1(C)[C@H](C=C(Cl)Cl)[C@H]1C(=O)O[C@H](C#N)c1ccc(F)c(Oc2ccccc2)c1
-5.65%: max response [7]
inactive: outcome [2] | Potency [4] | Potency [5] | outcome [6] | Potency [17] | max response [8] -6.52% | activation [9] -1.98% and 0.257% | activation [10] 4.2% | activation [11] 1.36% and 3.44% | max response [12] -0.256% and -0.375% | Potency [18] | max response [13] -5.83% and -7.88% | max response [14] -3.74% and -16.6% | Potency [15]
27%: max response [3]

CCC(C)(NC(=O)c1cc(Cl)c(C)c(Cl)c1)C(=O)CCl (stereo not given)
31.6%: max response [3]
inactive: activation [1] -3.52% | outcome [2] | Potency [4] | Potency [17] | activation [9] 14.9% | activation [10] -0.168% | activation [11] 1.89% | max response [12] 0.829% | max response [13] 0.353% | max response [14] -19.8% | Potency [15] | max response [16] 1.32%

CCCCNC(=O)OCC#CI
2.86%: max response [7]
inactive: activation [1] 1.93% | outcome [2] | Potency [17] | max response [8] -22.6% | activation [9] -1.36% | activation [11] -10.9% | max response [12] -2.4% | Potency [18] | Potency [15]

CCSC(=O)N(CC)C1CCCCC1
inactive: activation [1] -3.64% | outcome [2] | Potency [5] | outcome [6] | Potency [20] | Potency [17] | max response [8] 16.6% | activation [10] 1.91% | max response [12] -3.86% | Potency [18] | max response [13] 13.6% | max response [14] 10.3% | max response [16] -10.9%
12.6%: max response [7]
-3.68%: max response [19]

CCC[CH2][Sn]([Cl])([CH2]CCC)[CH2]CCC
inactive: activation [1] 7.19% | activation [11] 8.68% | max response [12] 2.3%
active: Potency [20] 0.398 µM | Potency [14] 50.1 µM
-0.857%: max response [19]

O=C(O)C(F)(F)C(F)(F)C(F)(F)C(F)(F)C(F)(F)C(F)(F)C(F)(F)C(F)(F)F
1.6% and -25.9%: max response [19]
inactive: activation [1] 3.01% and 1.7% | outcome [2] | Potency [4] | Potency [5] | outcome [6] | Potency [20] | Potency [17] | max response [8] 2.77% and -39.3% | activation [9] 1.7% | activation [11] 2.07% and 1.12% | max response [12] -1.46% and 5.33% | Potency [18] | max response [13] 4.68% and -1.78% | max response [14] -7.25% and -13% | Potency [15] | max response [16] 1.17% and 2.66%
-4.97% and -33.9%: max response [3]
-12.8% and -2.74%: max response [7]
